Compounds without any hit were thinned out: in the full panel of roughly 83,000, 20% have a hit.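 Cell lines were cultured in 96-well plates, exposed to a single compound concentration, and assessed for percent growth 48 hours later.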 Activity calls are given as the source filed them. The calls were made as follows: active = growth percent below 10; inactive = the rest.
Legend:
Assay in all cases: NCI-60 one-dose screen, 48 h (100 = growth as untreated, 0 = no growth, -100 = all killed)
SR leukemia = conditions: 10 µM
RPMI-8226 leukemia = conditions: 10 µM
OVCAR-8 ovarian = conditions: 10 µM
OVCAR-5 ovarian = conditions: 10 µM
OVCAR-4 ovarian = conditions: 10 µM
SK-OV-3 ovarian = conditions: 10 µM
OVCAR-3 ovarian = conditions: 10 µM
HS 578T breast = conditions: 10 µM
NCI/ADR-RES ovarian = conditions: 10 µM
T-47D breast = conditions: 10 µM
BT-549 breast = conditions: 10 µM
MDA-MB-435 melanoma = conditions: 10 µM
SW-620 colon = conditions: 10 µM
MCF7 breast = conditions: 10 µM unless noted
HCC-2998 colon = conditions: 10 µM
KM12 colon = conditions: 10 µM
IGROV1 ovarian = conditions: 10 µM
HCT-116 colon = conditions: 10 µM

Measured: growth

CC(=O)Cc1ccc(-c2ccccc2)cc1
inactive: SR leukemia 102% | RPMI-8226 leukemia 97.5% | OVCAR-8 ovarian 104% | OVCAR-5 ovarian 112% | OVCAR-4 ovarian 109% | SK-OV-3 ovarian 108% | OVCAR-3 ovarian 113% | HS 578T breast 99.4% | NCI/ADR-RES ovarian 103% | T-47D breast 97.6% | BT-549 breast 109% | MDA-MB-435 melanoma 114% | SW-620 colon 108% | MCF7 breast 93.3% | HCC-2998 colon 101% | KM12 colon 101%

CCC(O)CC(CC)CO (stereo not drawn)
inactive: SR leukemia 108% | RPMI-8226 leukemia 111% | OVCAR-8 ovarian 104% | OVCAR-5 ovarian 104% | SK-OV-3 ovarian 115% | IGROV1 ovarian 114% | OVCAR-3 ovarian 130% | HS 578T breast 130% | NCI/ADR-RES ovarian 110% | T-47D breast 115% | MDA-MB-435 melanoma 114% | SW-620 colon 110% | MCF7 breast 97.8% | HCT-116 colon 100% | HCC-2998 colon 109% | KM12 colon 128%

CC1CCCCN1C(=S)Nc1ccc(S(=O)(=O)N2CCCCC2)cc1 (stereo not drawn)
inactive: SR leukemia 81.1% | RPMI-8226 leukemia 74.7% | OVCAR-8 ovarian 106% | OVCAR-5 ovarian 100% | OVCAR-4 ovarian 90.4% | IGROV1 ovarian 138% | OVCAR-3 ovarian 97.7% | HS 578T breast 88.9% | NCI/ADR-RES ovarian 107% | MDA-MB-435 melanoma 96.3% | SW-620 colon 93.2% | MCF7 breast 102% | HCT-116 colon 91.5% | HCC-2998 colon 112% | KM12 colon 97.1%

CCOC(=O)c1[nH]c(C)c(C(=O)O)c1C
inactive: SR leukemia 97.6% | RPMI-8226 leukemia 96.6% | OVCAR-8 ovarian 105% | OVCAR-5 ovarian 113% | SK-OV-3 ovarian 118% | IGROV1 ovarian 108% | OVCAR-3 ovarian 115% | HS 578T breast 131% | NCI/ADR-RES ovarian 107% | T-47D breast 109% | MDA-MB-435 melanoma 110% | MCF7 breast 78.9% | HCC-2998 colon 107% | KM12 colon 110%

CC(C)=NNC(N)=S
inactive: SR leukemia 86.7% | RPMI-8226 leukemia 67.8% | OVCAR-8 ovarian 72.4% | OVCAR-5 ovarian 89% | OVCAR-4 ovarian 59.4% | SK-OV-3 ovarian 115% | OVCAR-3 ovarian 37.2% | HS 578T breast 84.3% | NCI/ADR-RES ovarian 47.3% | T-47D breast 44.1% | BT-549 breast 88.3% | MDA-MB-435 melanoma 80.2% | SW-620 colon 68.7% | HCT-116 colon 21.4% | KM12 colon 94.9%
active: MCF7 breast 7%

O=S(=O)(O)C(Nc1ccccc1)c1ccccc1 (stereo not drawn)
active: HCC-2998 colon -12.8%
inactive: SR leukemia 98.9% | RPMI-8226 leukemia 100% | OVCAR-8 ovarian 104% | OVCAR-5 ovarian 92.4% | OVCAR-4 ovarian 102% | SK-OV-3 ovarian 97% | OVCAR-3 ovarian 107% | HS 578T breast 93.2% | NCI/ADR-RES ovarian 96.9% | T-47D breast 93.7% | MDA-MB-435 melanoma 104% | SW-620 colon 102% | MCF7 breast 98.5% | HCT-116 colon 103% | KM12 colon 100%

CCOc1ccc(/C=N/N=C(N)N)cc1OCC
inactive: SR leukemia 76.3% | RPMI-8226 leukemia 101% | OVCAR-8 ovarian 106% | OVCAR-5 ovarian 101% | SK-OV-3 ovarian 106% | IGROV1 ovarian 95.9% | OVCAR-3 ovarian 107% | NCI/ADR-RES ovarian 109% | T-47D breast 88.4% | MDA-MB-435 melanoma 99% | MCF7 breast 82.3% | HCT-116 colon 95.8% | HCC-2998 colon 101% | KM12 colon 108%

S=C(Nc1ccccc1)N1CCCCC1
inactive: SR leukemia 105% | RPMI-8226 leukemia 110% | OVCAR-8 ovarian 99.4% | OVCAR-4 ovarian 111% | SK-OV-3 ovarian 107% | IGROV1 ovarian 100% | OVCAR-3 ovarian 110% | HS 578T breast 102% | NCI/ADR-RES ovarian 107% | T-47D breast 89.3% | BT-549 breast 112% | MDA-MB-435 melanoma 110% | SW-620 colon 106% | MCF7 breast 93.2% | HCT-116 colon 92.3% | HCC-2998 colon 101% | KM12 colon 105%

CCC(C)(O)c1ccc(C)cc1 (stereo not drawn)
inactive: SR leukemia 105% | RPMI-8226 leukemia 96.7% | OVCAR-8 ovarian 104% | OVCAR-5 ovarian 101% | OVCAR-4 ovarian 106% | SK-OV-3 ovarian 97.8% | OVCAR-3 ovarian 107% | HS 578T breast 112% | NCI/ADR-RES ovarian 110% | T-47D breast 104% | BT-549 breast 105% | MDA-MB-435 melanoma 106% | SW-620 colon 98.2% | MCF7 breast 100% | HCT-116 colon 108% | KM12 colon 100%

N#C/C(=C\c1cc(O)c(O)c(O)c1)C(N)=O
inactive: SR leukemia 72.9% | RPMI-8226 leukemia 19.6% | OVCAR-5 ovarian 98.2% | OVCAR-4 ovarian 45.7% | SK-OV-3 ovarian 110% | IGROV1 ovarian 122% | OVCAR-3 ovarian 107% | HS 578T breast 110% | NCI/ADR-RES ovarian 102% | T-47D breast 110% | BT-549 breast 96.5% | MDA-MB-435 melanoma 89.4% | MCF7 breast 100% | HCT-116 colon 92.8% | HCC-2998 colon 98.3% | KM12 colon 103%

O=C(O)c1cccc([N+](=O)[O-])c1
inactive: SR leukemia 97.4% | RPMI-8226 leukemia 120% | OVCAR-8 ovarian 103% | OVCAR-4 ovarian 105% | SK-OV-3 ovarian 113% | IGROV1 ovarian 113% | OVCAR-3 ovarian 109% | HS 578T breast 110% | NCI/ADR-RES ovarian 107% | T-47D breast 109% | BT-549 breast 108% | MDA-MB-435 melanoma 111% | SW-620 colon 111% | MCF7 breast 99.2% | HCT-116 colon 102% | HCC-2998 colon 102% | KM12 colon 105%

O=C(CCl)N1CCN(C/C=C/c2ccccc2)CC1
inactive: SR leukemia 23.1% | RPMI-8226 leukemia 90.5% | OVCAR-8 ovarian 80% | OVCAR-4 ovarian 81.6% | SK-OV-3 ovarian 99.7% | IGROV1 ovarian 40.8% | OVCAR-3 ovarian 116% | HS 578T breast 100% | NCI/ADR-RES ovarian 105% | T-47D breast 83.8% | BT-549 breast 94% | MDA-MB-435 melanoma 85% | SW-620 colon 90.3% | HCT-116 colon 68.5% | HCC-2998 colon 125% | KM12 colon 112%

CC1(C)N=C(N)N=C(N)N1c1cccc(Br)c1
inactive: SR leukemia 49.4% | RPMI-8226 leukemia 43.9% | OVCAR-8 ovarian 33.1% | OVCAR-4 ovarian 49.7% | SK-OV-3 ovarian 44.3% | IGROV1 ovarian 54.9% | OVCAR-3 ovarian 52.8% | T-47D breast 80.9% | BT-549 breast 46.7% | MDA-MB-435 melanoma 26.3% | SW-620 colon 36.6% | MCF7 breast 23.6% | HCT-116 colon 22.9% | HCC-2998 colon 23.4% | KM12 colon 40.6%

COc1cc2c3c(n(C)c(=O)c2cc1OC)-c1cc2c(cc1C3=O)OCO2
inactive: SR leukemia 17.6% | RPMI-8226 leukemia 48.2% | OVCAR-5 ovarian 78.4% | OVCAR-4 ovarian 55.8% | SK-OV-3 ovarian 74.6% | IGROV1 ovarian 11.3% | OVCAR-3 ovarian 104% | HS 578T breast 102% | NCI/ADR-RES ovarian 77.5% | T-47D breast 28.2% | BT-549 breast 68.6% | MDA-MB-435 melanoma 72.3% | SW-620 colon 58.8% | MCF7 breast 26.8% | HCT-116 colon 51.5% | HCC-2998 colon 64.5% | KM12 colon 83.9%

O=C(O)C(Cc1ccccc1)C(=O)O
inactive: SR leukemia 101% | RPMI-8226 leukemia 109% | OVCAR-8 ovarian 109% | OVCAR-4 ovarian 96.3% | SK-OV-3 ovarian 103% | IGROV1 ovarian 113% | OVCAR-3 ovarian 110% | HS 578T breast 104% | NCI/ADR-RES ovarian 106% | T-47D breast 103% | BT-549 breast 99.1% | MDA-MB-435 melanoma 111% | SW-620 colon 105% | MCF7 breast 99.8% | HCT-116 colon 96.8% | HCC-2998 colon 106% | KM12 colon 107%

COc1cc(C(=O)NC(=S)Nc2ccc3ccccc3c2)cc(OC)c1OC
inactive: SR leukemia 87.4% | RPMI-8226 leukemia 88.9% | OVCAR-8 ovarian 104% | IGROV1 ovarian 95.5% | OVCAR-3 ovarian 107% | HS 578T breast 94.5% | NCI/ADR-RES ovarian 51.5% | T-47D breast 91.2% | BT-549 breast 121% | MCF7 breast 93.2% | HCC-2998 colon 99.5% | KM12 colon 95.5%

OCc1ccc(-c2ccc(-c3ccc(CO)s3)o2)s1
active: RPMI-8226 leukemia -22.5% | OVCAR-4 ovarian -22.4% | IGROV1 ovarian -73% | OVCAR-3 ovarian -30.8% | T-47D breast -15.5% | HCT-116 colon 5.2% | HCC-2998 colon -14.5%
inactive: SR leukemia 60.8% | OVCAR-5 ovarian 103% | SK-OV-3 ovarian 78.2% | HS 578T breast 81.8% | NCI/ADR-RES ovarian 65.1% | BT-549 breast 58.4% | MDA-MB-435 melanoma 38% | SW-620 colon 10.9% | KM12 colon 81.5%

O=C(N/N=C/c1ccccc1O)Nc1nn[nH]n1
inactive: SR leukemia 102% | RPMI-8226 leukemia 95.6% | OVCAR-8 ovarian 101% | OVCAR-4 ovarian 102% | SK-OV-3 ovarian 113% | IGROV1 ovarian 111% | OVCAR-3 ovarian 116% | HS 578T breast 99% | NCI/ADR-RES ovarian 109% | T-47D breast 105% | BT-549 breast 111% | MDA-MB-435 melanoma 98.3% | SW-620 colon 101% | MCF7 breast 88.6% | HCT-116 colon 89% | KM12 colon 114%

CCCCC1C(=O)N(c2ccccc2)N(c2ccccc2)C1=O
inactive: SR leukemia 103% | RPMI-8226 leukemia 96.6% | OVCAR-8 ovarian 103% | OVCAR-4 ovarian 117% | SK-OV-3 ovarian 105% | IGROV1 ovarian 106% | OVCAR-3 ovarian 115% | HS 578T breast 114% | NCI/ADR-RES ovarian 103% | T-47D breast 109% | BT-549 breast 98.8% | MDA-MB-435 melanoma 108% | SW-620 colon 106% | HCT-116 colon 102% | HCC-2998 colon 109% | KM12 colon 109%
